This note sets out measurements from PubChem BioAssay (Tox21).

Values joined by “and” are separate entries in the source; they are usually repeats but may differ in a detail not shown here. Equal values may be shown once. Records with an inconclusive call do not appear. More than one record can exist for a structure, and the calls need not agree. Active and inactive are the calls of the source. Unless noted, calls come from the whole dose curve; as a rule, active = well fitted curve in the direction sought with a large enough effect in the repeat runs; inconclusive = weak or mixed curves; inactive = no such curve, though single readings can be large; an effect the other way counts as inactive or inconclusive.

The nature of assay [1]: qHTS assay to identify small molecule antagonists of the thyroid receptor (TR) signaling pathway - cell viability counter screen (AID 743064). Note: nearly all actives have a fitted effect of over 50% in size. Put shortly:
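GH3.TRE-Luc cells, 4 h pre-plating; cpd + T3 1 nM final; 37 °C 23.5 h; CellTiter-Fluor 30 min; fluorescence read.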
For orientation: Quantitative high-throughput screening tests each substance at several concentrations.

Assay [2] in a line: qHTS assay to identify small molecule antagonists of the thyroid receptor (TR) signaling pathway (AID 743065). Note: series mostly up to about 70 µM; nearly all actives have a fitted effect of over 55% in size. A digest of the protocol: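 GH3.TRE-Luc rat pituitary cells carrying two TR response elements driving luciferase were plated for 4 h, given compound plus 1 nM T3 (final), and incubated 23.5 h at 37 C. ONE-Glo luminescence measured reporter inhibition; CellTiter-Fluor fluorescence tracked cytotoxicity.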

In assay [3] the test system is thyroid hormone receptor (rat, GH3 cells). The assay can be described thus: qHTS assay to identify small molecule agonists of the thyroid receptor (TR) signaling pathway (AID 743066; calls by dose curve).
Assay [4] addresses Estrogen receptor (Homo sapiens) (UniProt P03372). The assay is described as follows: qHTS assay to identify small molecule antagonists of the estrogen receptor alpha (ER-alpha) signaling pathway (AID 743069; active = well fitted curve in the direction sought with a large enough effect in the signal ratio in the repeat runs, not every such curve was filed as active; the % refers to the signal ratio). Put shortly:
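HEK293 cells stably carrying an ER-alpha-UAS-bla beta-lactamase reporter were pre-cultured overnight in 2% charcoal-stripped FBS medium. Test compounds in DMSO were added together with 17beta-estradiol for 18 hr at 37C. Read-out was fluorescence after 2 hr with LiveBLAzer B/G FRET substrate at room temperature.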

Assay [5] in a line: qHTS assay to identify small molecule antagonists of the estrogen receptor alpha (ER-alpha) signaling pathway - cell viability counter screen (AID 743074; calls by dose curve; note: nearly all actives have a fitted effect of over 45% in size).
The target of assay [6] is Estrogen receptor (Homo sapiens) (UniProt P03372). The assay can be described thus: qHTS assay to identify small molecule agonists of the estrogen receptor alpha (ER-alpha) signaling pathway (AID 743075; calls by dose curve).
Estrogen receptor (Homo sapiens), sequence (P03372 whole entry, looked up): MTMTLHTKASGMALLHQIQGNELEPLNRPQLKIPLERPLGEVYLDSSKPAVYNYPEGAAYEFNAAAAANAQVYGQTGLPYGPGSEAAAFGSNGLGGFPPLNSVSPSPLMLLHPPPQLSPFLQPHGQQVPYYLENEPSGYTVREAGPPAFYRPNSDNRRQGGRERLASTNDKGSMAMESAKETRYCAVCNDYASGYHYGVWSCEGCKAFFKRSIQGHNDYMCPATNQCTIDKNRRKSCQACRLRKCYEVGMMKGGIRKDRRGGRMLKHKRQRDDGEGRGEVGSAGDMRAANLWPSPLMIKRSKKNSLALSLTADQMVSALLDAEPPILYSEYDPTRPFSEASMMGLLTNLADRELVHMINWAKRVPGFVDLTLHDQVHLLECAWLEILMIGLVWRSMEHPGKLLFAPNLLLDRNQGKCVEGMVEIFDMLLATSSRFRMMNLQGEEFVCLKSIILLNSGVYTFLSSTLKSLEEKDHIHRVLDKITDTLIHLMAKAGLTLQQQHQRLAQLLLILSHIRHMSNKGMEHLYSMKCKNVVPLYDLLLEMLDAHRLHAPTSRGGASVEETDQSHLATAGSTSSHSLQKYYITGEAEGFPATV
For assay [7] the target is unchanged. The assay can be described thus: qHTS assay to identify small molecule agonists of the estrogen receptor alpha (ER-alpha) signaling pathway using the BG1 cell line (AID 743079). Note: nearly all actives have a fitted effect of over 20% in size. Note: potency is the fitted concentration of half-maximal effect.
The nature of assay [8]: qHTS assay to identify small molecule antagonists of the estrogen receptor alpha (ER-alpha) signaling pathway using the BG1 cell line (AID 743080; calls by dose curve;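 note: BG1 cells stimulated with 17beta-estradiol alongside compound; series mostly up to about 70 µM; nearly all actives have a fitted effect of over 25% in size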). A digest of the protocol: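 Luciferase inhibition measured with ONE-Glo after 30 min at RT in BG1Luc4E2 cells given test compounds and 17beta-estradiol for 21.5 h at 37 C; CellTiter-Fluor viability read in the same wells beforehand.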

Assay [9] is described as follows: qHTS assay to identify small molecule antagonists of the estrogen receptor alpha (ER-alpha) signaling pathway using the BG1 cell line - cell viability counter screen (AID 743081).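 Note: compound given together with 17beta-estradiol as the ER stimulus; series mostly up to about 70 µM; nearly all actives have a fitted effect of over 45% in size.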
For a further assay, the target named is Aromatase (Homo sapiens) (UniProt P11511). The assay is described as follows: qHTS assay to identify aromatase inhibitors (AID 743083). Note: series mostly up to about 70 µM; nearly all actives have a fitted effect of over 55% in size.
Aromatase (Homo sapiens), sequence (P11511 whole entry, looked up): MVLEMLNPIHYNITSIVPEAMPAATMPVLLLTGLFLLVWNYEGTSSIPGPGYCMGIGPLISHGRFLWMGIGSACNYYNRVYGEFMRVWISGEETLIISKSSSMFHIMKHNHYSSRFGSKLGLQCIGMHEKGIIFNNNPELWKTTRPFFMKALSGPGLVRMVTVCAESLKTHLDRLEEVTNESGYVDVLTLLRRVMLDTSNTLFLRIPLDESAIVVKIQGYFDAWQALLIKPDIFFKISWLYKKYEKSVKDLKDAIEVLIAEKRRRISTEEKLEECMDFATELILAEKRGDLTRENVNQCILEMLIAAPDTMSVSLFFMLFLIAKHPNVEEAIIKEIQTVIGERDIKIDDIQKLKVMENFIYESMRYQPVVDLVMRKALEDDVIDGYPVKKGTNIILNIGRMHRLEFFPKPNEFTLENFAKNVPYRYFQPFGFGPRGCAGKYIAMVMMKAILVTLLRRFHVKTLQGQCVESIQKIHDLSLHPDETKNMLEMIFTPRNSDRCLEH
Assay [10] can be described thus: qHTS assay to identify aromatase inhibitors - cell viability counter screen (AID 743084).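 Note: cells stimulated with testosterone during compound exposure; nearly all actives have a fitted effect of over 55% in size.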
The target of assay [11] is Aryl hydrocarbon receptor (Homo sapiens) (UniProt P35869). The assay can be described thus: qHTS assay to identify small molecule that activate the aryl hydrocarbon receptor (AhR) signaling pathway (AID 743085).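 Note: HG2L7.5c1 human HepG2 liver cells with stably integrated DRE-driven firefly reporter; series mostly up to about 70 µM; nearly all actives have a fitted effect of over 15% in size.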 A digest of the protocol: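 Luminescence read-out: ONE-Glo reagent, 30 min at room temperature, in HG2L7.5c1 HepG2 reporter cells treated 24 h at 37C. Viability was measured beforehand by CellTiter-Fluor fluorescence after 30 min at 37C.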
Aryl hydrocarbon receptor (Homo sapiens), sequence (P35869 whole entry, looked up): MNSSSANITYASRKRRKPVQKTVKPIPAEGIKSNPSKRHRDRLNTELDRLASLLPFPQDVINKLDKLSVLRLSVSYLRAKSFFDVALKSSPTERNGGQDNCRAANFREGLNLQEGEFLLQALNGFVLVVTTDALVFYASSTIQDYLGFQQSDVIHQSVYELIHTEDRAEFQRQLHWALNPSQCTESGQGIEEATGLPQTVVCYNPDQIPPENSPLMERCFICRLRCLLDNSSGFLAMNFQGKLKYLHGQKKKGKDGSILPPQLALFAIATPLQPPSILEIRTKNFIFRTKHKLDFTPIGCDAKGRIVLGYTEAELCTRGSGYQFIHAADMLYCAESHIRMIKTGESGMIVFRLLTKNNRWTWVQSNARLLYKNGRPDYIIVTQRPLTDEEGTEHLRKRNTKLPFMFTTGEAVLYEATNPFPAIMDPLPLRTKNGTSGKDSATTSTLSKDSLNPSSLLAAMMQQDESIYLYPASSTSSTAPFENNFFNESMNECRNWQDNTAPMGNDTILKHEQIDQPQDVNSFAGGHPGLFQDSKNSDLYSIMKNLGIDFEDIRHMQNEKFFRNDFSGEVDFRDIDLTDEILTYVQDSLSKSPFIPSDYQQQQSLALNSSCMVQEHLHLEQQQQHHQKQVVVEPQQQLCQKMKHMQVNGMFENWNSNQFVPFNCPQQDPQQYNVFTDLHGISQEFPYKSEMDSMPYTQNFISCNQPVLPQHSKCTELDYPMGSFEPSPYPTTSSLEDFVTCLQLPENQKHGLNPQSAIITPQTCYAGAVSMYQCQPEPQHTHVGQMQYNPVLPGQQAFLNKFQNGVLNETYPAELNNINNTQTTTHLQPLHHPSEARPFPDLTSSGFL

Assay [12] can be described thus: qHTS assay to identify small molecule that activate the aryl hydrocarbon receptor (AhR) signaling pathway - cell viability counter screen (AID 743086).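 Note: HepG2 liver cells carrying the AhR DRE luciferase reporter; series mostly up to about 70 µM; nearly all actives have a fitted effect of over 45% in size.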 A digest of the protocol:
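HepG2-AhR-luc (HG2L7.5c1) cells, 4000/well, were preincubated 5 h at 37C, exposed to compound in qHTS format for 24 hr at 37C, then given CellTiter-Fluor for 30 min; viability was read as fluorescence in the reporter wells.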

Assay [13] concerns the target Peroxisome proliferator-activated receptor gamma (Homo sapiens) (UniProt P37231). The assay can be described thus: qHTS assay to identify small molecule agonists of the peroxisome proliferator-activated receptor gamma (PPARg) signaling pathway (AID 743094; active = well fitted activation curve with a large enough effect in the signal ratio in the repeat runs, not every such curve was filed as active; the % refers to the signal ratio). A digest of the protocol: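 Following 5 h plating at 37C, PPARg-bla HEK293H cells receive compound or DMSO for 17 h; fluorescence intensity is recorded after LiveBLAzer B/G loading for 1 h at room temperature.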

For assay [14] the target is unchanged. The assay is described as follows: qHTS assay to identify small molecule antagonists of the peroxisome proliferator-activated receptor gamma (PPARg) signaling pathway (AID 743191; calls by dose curve; note: series mostly up to about 63 µM; nearly all actives have a fitted effect of over 30% in size). A digest of the protocol: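 GeneBLAzer PPARg UAS-bla HEK293H cells carrying a UAS-driven beta-lactamase reporter were plated at 3000 cells/well, preincubated 5 h at 37C, then given compound for 17 h at 37C; LiveBLAzer B/G FRET substrate was read after 1 h at room temperature.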

Assay [15] is described as follows: qHTS assay to identify small molecule antagonists of the peroxisome proliferator-activated receptor gamma (PPARg) signaling pathway - cell viability counter screen (AID 743194). Note: nearly all actives have a fitted effect of over 55% in size. Put shortly: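 PPARg-UAS-bla HEK293H cells were plated, rested 5 h at 37 C, then treated with compounds plus rosiglitazone (50 nM final) for 17 h at 37 C; viability was then read by CellTiter-Glo luminescence after 30 min at room temperature.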

Assay [16] is described as follows: qHTS assay for small molecule agonists of the antioxidant response element (ARE) signaling pathway (AID 743202; active = well fitted activation curve with a large enough effect in the signal ratio in the repeat runs, not every such curve was filed as active; the % refers to the signal ratio; note: potency is the fitted concentration of half-maximal effect). A digest of the protocol:
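Read-out: LiveBLAzer B/G FRET substrate fluorescence after 2 h at room temperature, following 16 h compound treatment at 37 C of HepG2 cells carrying an ARE-driven beta-lactamase reporter.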

Assay [17] can be described thus: qHTS assay for small molecule activators of the heat shock response signaling pathway - cell viability counter screen (AID 743209). Note: nearly all actives have a fitted effect of over 50% in size. A digest of the protocol: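 Counter screen for cytotoxicity in HeLa HSE-bla reporter cells. Treatment was 5 h at 37 C; viability was detected by luminescent ATP assay (CellTiter-Glo) in the same wells as the beta-lactamase read.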
A short description of assay [18]: qHTS assay for small molecule activators of the heat shock response signaling pathway (AID 743210; active = well fitted activation curve with a large enough effect in the signal ratio in the repeat runs, with a control signal flat, not every such curve was filed as active; the % refers to the signal ratio; note: series mostly up to about 63 µM). Put shortly: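 HSE-bla HeLa cells (beta-lactamase reporter under heat shock response elements) were exposed to compounds for 5 h at 37 C, then loaded with LiveBLAzer B/G FRET substrate for 2.5 h at room temperature before fluorescence reading.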
Assay [19] is described as follows: qHTS assay for small molecule agonists of the antioxidant response element (ARE) signaling pathway - cell viability counter screen (AID 743203; calls by dose curve; note: nearly all actives have a fitted effect of over 55% in size). A digest of the protocol: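 Compounds in DMSO were pinned onto ARE-bla HepG2 cells plated 5 hrs earlier at 2,000 cells/well. Sixteen hours later at 37C/5% CO2, CellTiter-Glo was added and luminescence measured after 30 min at room temperature.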

Peroxisome proliferator-activated receptor gamma (Homo sapiens), sequence (P37231 whole entry, looked up): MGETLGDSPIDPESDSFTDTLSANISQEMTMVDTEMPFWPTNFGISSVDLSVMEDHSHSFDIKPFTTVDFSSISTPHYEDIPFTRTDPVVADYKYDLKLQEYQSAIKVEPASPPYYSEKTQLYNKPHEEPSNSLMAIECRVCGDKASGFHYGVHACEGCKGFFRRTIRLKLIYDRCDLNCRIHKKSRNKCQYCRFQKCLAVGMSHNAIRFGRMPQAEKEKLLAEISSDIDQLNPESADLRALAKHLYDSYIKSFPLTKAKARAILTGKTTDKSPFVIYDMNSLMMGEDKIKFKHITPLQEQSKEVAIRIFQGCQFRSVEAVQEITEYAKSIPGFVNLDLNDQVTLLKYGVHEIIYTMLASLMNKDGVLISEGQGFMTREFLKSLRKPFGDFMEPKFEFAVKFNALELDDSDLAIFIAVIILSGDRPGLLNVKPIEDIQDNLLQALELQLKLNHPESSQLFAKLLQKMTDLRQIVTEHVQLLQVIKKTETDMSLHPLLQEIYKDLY

For the molecule `CC(C)OC(=O)COc1ccc(Cl)cc1Cl`, the Potency result in [1], in assay [2], in assay [4], in [6], in assay [7] and in assay [9] was “inactive” each time. In addition, the Potency result (with Aromatase (Homo sapiens); in assay [10]; in assay [11]; in assay [12]; in assay [16]) was “inactive” in each case. Also, the molecule was called inactive in assay [3], in assay [5], in assay [8], in assay [13], in assay [14] and in [15]. For the same molecule, the molecule was called inactive in assay [17] and in assay [18].

As to `Nc1nc(N)nc(-c2ccccc2)n1`, the Potency result (in assay [1]; in [2]; in assay [4]; in [6]; in assay [9]; with Aromatase (Homo sapiens)) was “inactive” each time. In addition, the Potency result in assay [10], in assay [12], in assay [16] and in assay [19] was “inactive” in each case. Further, the result in assay [3], in [5], in assay [8], in [13], in [15] and in assay [17] was inactive. Also, the call in assay [18] was inactive. For the same molecule, the Potency result in assay [7] was “inactive and 34.4 µM (active)”.

Consider `C=CC(=O)OCCC(=O)O`, for which the Potency result in assay [1], in [2], in assay [4], in assay [6], in assay [7] and in [9] was “inactive” each time. Moreover, the Potency entry (with Aromatase (Homo sapiens); in [10]; in assay [11]; in [12]; in assay [19]) was “inactive” throughout. For the same molecule, the molecule was called inactive in [3], in [5], in assay [13], in assay [14], in assay [15] and in [17]. For the same molecule, the molecule was classed as inactive in assay [18]. Besides, in assay [16], the Potency was 9.69 µM (active).

With `O=c1[nH]cnc2[nH]ncc12`, the Potency result in assay [1], in assay [2], in [4], in [6], in [7] and in [9] was “inactive” in each case. Also, the Potency entry (with Aromatase (Homo sapiens); in assay [10]; in assay [11]; in [12]; in assay [16]; in assay [19]) was “inactive” each time. Further, the molecule was called inactive in assay [3], in assay [5], in assay [8], in assay [13], in assay [15] and in [17]. The call in assay [18] was inactive.

Turning to `CCCCCCC=O`, the Potency result (in [1]; in assay [2]; in assay [6]; in assay [7]; in [9]; with Aromatase (Homo sapiens)) was “inactive” each time. For the same molecule, the Potency entry in [10], in [11], in [12], in [16] and in assay [19] was “inactive” each time. The outcome in [3], in assay [5], in [8], in assay [13], in [15] and in [17] was inactive. Besides, in assay [18], the call was inactive.

For the molecule `C=CC(C)CCCC(C)(C)O` (stereo unspecified), the Potency result (in assay [1]; in assay [2]; in assay [6]; in assay [7]; in assay [9]; with Aromatase (Homo sapiens)) was “inactive” throughout. Moreover, the Potency entry in assay [10], in assay [11], in [12], in [16] and in assay [19] was “inactive” each time. Also, the molecule was called inactive in [3], in assay [5], in assay [8], in [13], in assay [15] and in assay [17].

Turning to `O=C(O)c1ccc(S(=O)(=O)N(Cl)Cl)cc1`, the Potency entry (in [1]; in assay [2]; in assay [6]; in assay [7]; in assay [9]; with Aromatase (Homo sapiens)) was “inactive” each time. Moreover, the Potency entry in [10], in assay [11], in assay [12] and in assay [19] was “inactive” in each case. The call in assay [3], in [5], in assay [8], in assay [13], in assay [15] and in [17] was inactive. For the same molecule, the outcome in assay [18] was inactive. Further, the Potency in [16] was 27.5 µM (active) and inactive.

For the molecule `CC1(C)S[C@@H]2[C@H](NC(=O)COc3ccccc3)C(=O)N2[C@H]1C(=O)O`, the Potency entry (in assay [1]; in [2]; in assay [6]; in [7]; in [9]; in the assay with Aromatase (Homo sapiens)) was “inactive” each time. The Potency entry in assay [10], in [11], in assay [12] and in assay [16] was “inactive” each time. Also, the call in assay [3], in [5], in [8], in assay [13], in assay [14] and in [15] was inactive. Further, the call in assay [17] and in assay [18] was inactive.
